Values without a mark were called inactive.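 How the source made its calls: active means peak hERG channel inhibition above 30% at some tested dose, together with a fitted dose response curve; inactive means no hERG inhibition at any dose, or no curve.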
What follows are compounds tested against Voltage-gated inwardly rectifying potassium channel KCNH2 (Homo sapiens) (UniProt Q12809) (assay: hERG channel inhibition, SAR follow-up, selectivity assay for KCNK9 inhibitor project, FluxOR Tl flux, hERG-expressing cells (AID 504920)). Settings: FluxOR thallium flux fluorescence; series mostly up to 30 µM; fluorescence ratio, lower = inhibition: at the top concentration.
Sequence of Voltage-gated inwardly rectifying potassium channel KCNH2 (Homo sapiens) (Q12809 whole entry, looked up): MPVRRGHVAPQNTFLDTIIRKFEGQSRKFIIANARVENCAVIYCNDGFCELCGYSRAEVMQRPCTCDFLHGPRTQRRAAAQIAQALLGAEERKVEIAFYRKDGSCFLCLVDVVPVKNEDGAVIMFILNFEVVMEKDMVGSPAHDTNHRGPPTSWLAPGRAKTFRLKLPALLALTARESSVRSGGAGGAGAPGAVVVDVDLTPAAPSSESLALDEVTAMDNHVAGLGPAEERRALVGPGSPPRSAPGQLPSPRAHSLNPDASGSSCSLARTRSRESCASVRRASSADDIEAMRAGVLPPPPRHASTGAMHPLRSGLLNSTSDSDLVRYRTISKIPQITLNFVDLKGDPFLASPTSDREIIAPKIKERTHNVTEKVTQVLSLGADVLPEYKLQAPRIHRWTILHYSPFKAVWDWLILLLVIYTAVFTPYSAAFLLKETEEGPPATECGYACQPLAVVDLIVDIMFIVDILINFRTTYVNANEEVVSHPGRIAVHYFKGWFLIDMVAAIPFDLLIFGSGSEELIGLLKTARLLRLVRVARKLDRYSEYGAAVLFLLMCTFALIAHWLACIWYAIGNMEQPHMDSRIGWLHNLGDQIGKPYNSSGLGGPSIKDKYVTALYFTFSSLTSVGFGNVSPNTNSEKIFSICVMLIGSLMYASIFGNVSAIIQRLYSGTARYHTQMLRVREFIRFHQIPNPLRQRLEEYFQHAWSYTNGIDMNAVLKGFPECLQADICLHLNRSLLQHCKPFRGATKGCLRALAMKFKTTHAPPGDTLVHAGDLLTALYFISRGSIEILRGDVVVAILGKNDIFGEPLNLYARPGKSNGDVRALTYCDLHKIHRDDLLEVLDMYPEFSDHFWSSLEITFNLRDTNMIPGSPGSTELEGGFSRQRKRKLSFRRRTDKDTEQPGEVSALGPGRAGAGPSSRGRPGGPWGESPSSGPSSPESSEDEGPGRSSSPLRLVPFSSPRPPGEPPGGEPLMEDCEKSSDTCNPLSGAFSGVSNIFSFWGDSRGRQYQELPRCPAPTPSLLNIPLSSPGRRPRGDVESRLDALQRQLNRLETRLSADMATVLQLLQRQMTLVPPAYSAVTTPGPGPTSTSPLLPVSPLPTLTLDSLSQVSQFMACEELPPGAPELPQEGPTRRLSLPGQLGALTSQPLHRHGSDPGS

SMILES | fluorescence ratio, lower = inhibition
Cc1cccc(NC(=O)c2cccc(NC(=O)c3ccccc3)c2)c1 | 0.4
Cc1cccc(C(=O)Nc2ccccc2C(=O)Nc2ccccc2)c1 | 0.274
Cc1cccc(NC(=O)c2ccccc2NC(=O)c2ccccc2)c1 | 0.494
Cc1cccc(C(=O)Nc2ccc(C(=O)Nc3ccccc3)cc2)c1 | 0.47
Cc1cccc(C(=O)Nc2cccc(C(=O)Nc3ccccc3)c2)c1 | 0.362

Source: PubChem BioAssay AID504920 (Johns Hopkins Ion Channel Center, 2011)
